Experimental data as given in PubChem BioAssay (Tox21).
Records with an inconclusive call do not appear. Calls of active or inactive are those of the source. Unless noted, calls follow the shape of the full dose curve.

Molecular target: Acetylcholinesterase (Homo sapiens) (UniProt P22303)
Assay: Acetylcholinesterase (AChE) small molecule antagonists: enzyme-based qHTS assay with human liver microsomes (AID 1347399); also: nearly all actives have a fitted effect of over 60% in size
Conditions: Potency: qHTS inhibition; series mostly up to 115 µM; activity change, negative = inhibition: at the top concentration
Outline: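 Recombinant human AChE (50 mU/mL in the enzyme mix) and human liver microsomes (0.25 mg/mL final) were preincubated with compound and NADPH (0.25 mg/mL final) for 30 min at 37 C. Acetylthiocholine/DTNB was then added; thiocholine was read colorimetrically after 10 min at room temperature.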
% is scaled to controls: 0 for no effect and ±100 for the full control effect; potency is read from the fitted curve at half-maximal effect.

Acetylcholinesterase (Homo sapiens), sequence (P22303 whole entry, looked up): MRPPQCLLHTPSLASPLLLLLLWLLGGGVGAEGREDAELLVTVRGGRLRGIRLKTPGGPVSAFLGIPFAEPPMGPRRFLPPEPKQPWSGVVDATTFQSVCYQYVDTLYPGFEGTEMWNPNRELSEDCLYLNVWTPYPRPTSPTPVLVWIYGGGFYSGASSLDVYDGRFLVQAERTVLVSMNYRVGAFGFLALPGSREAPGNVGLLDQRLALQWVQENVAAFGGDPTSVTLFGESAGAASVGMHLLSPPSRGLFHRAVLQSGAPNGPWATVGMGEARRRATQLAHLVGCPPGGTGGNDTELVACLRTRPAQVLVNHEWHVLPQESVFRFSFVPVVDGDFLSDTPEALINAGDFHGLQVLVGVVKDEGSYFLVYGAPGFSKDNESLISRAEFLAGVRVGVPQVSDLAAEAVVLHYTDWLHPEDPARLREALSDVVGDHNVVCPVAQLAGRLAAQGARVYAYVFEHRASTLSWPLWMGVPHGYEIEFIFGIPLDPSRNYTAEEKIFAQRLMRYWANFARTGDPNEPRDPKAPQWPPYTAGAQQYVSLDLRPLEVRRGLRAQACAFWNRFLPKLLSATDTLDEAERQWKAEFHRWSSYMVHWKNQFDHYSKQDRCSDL

SMILES | activity change, negative = inhibition | Potency
CC(C)[N+](=O)[O-] | 0.384% (inactive) | 
CC(CC(C#N)(c1ccccc1)c1ccccc1)N(C)C (centres undefined) | -0.599% (inactive) | 
O=[N+]([O-])c1cccc2cccnc12 | -2.2% (inactive) | 
C[C@@H]1CN(C2CCC(C#N)(c3ccc(F)cc3)CC2)CC[C@]1(C(=O)O)c1ccccc1 (some centres undefined) | -1.08% [at 53 µM] (inactive) | 
C[C@]1(O)CC[C@H]2[C@@H]3CCC4=CC(=O)CC[C@]4(C)[C@@]3(F)[C@@H](O)C[C@@]21C | -4.11% (inactive) | 
C#CCN1C(=O)COc2cc(F)c(N3C(=O)C4=C(CCCC4)C3=O)cc21 | 0% (inactive) | 
COC(=O)C(C)Oc1ccc(Oc2ccc(Cl)cc2Cl)cc1 (centres undefined) | 1.46% (inactive) | 
O=C1OC(=O)C2C1C1(Cl)C(Cl)=C(Cl)C2(Cl)C1(Cl)Cl (centres undefined) | -0.832% (inactive) | 
CCSC(=O)N(CC)C1CCCCC1 | 0.952% (inactive) | 
CC1=C(C(=O)Nc2ccccc2)S(=O)(=O)CCO1 | 0% (inactive) | 
Nc1cc2c3c(c1)C(c1ccccc1)=N[C@@H](NC(=O)c1cccnc1)C(=O)N3CC2 | 0.88% (inactive) | 
COc1cc2c(cc1OC)[C@@]13CCN4CC5=CCO[C@H]6CC(=O)N2[C@H]1[C@H]6[C@H]5C[C@H]43 | -0.632% (inactive) | 
COC(=O)c1ccccc1S(=O)(=O)NC(=O)Nc1nc(C)cc(C)n1 | -2.28% (inactive) | 
N#Cc1c(Cl)cccc1Cl | -0.366% (inactive) | 
CC1=NNC(=O)N(/N=C/c2cccnc2)C1 | 0.533% (inactive) | 
CCCSC(=O)Cl | -2.27% (inactive) | 
OCCSCSCCO | 0.461% (inactive) | 
CCOC(=O)/C=C(C)/C=C/C[C@@H](C)CCCC(C)C | 0.874% (inactive) | 
CCOC(=O)C1(c2ccccc2)CCN(CCc2ccc(N)cc2)CC1 | 0.168% [at 53 µM] (inactive) | 

SMILES | activity change, negative = inhibition | Potency
N#CC(Cl)(Cl)Cl | -2.55% (inactive) | 
CCOP(=S)(OCC)SCSP(=S)(OCC)OCC |  | 17.8 µM (active)
O=[N+]([O-])c1ccc2c3c(cccc13)CC2 | 2.49% (inactive) | 
C(CCOCC1CO1)COCC1CO1 (centres undefined) | 0.81% (inactive) | 
CC(N)=S | 1.76% (inactive) | 
COC(=O)C(c1ccccc1)C1CCCCN1 (centres undefined) | -3.76% (inactive) | 
O=CNC(N1CCN(C(NC=O)C(Cl)(Cl)Cl)CC1)C(Cl)(Cl)Cl (centres undefined) | 0.887% (inactive) | 
O=[N+]([O-])c1ccc(CBr)cc1 | -0.354% (inactive) | 
CCCCP(CCCC)CCCC | -0.0718% (inactive) | 
C=C(C)CN(CC)c1c([N+](=O)[O-])cc(C(F)(F)F)cc1[N+](=O)[O-] | -0.146% (inactive) | 
CCCCc1ccc(O)cc1 | 0.524% (inactive) | 
CCN(CC)C(=O)[C@@H]1C=C2c3cccc4[nH]cc(c34)C[C@H]2N(C)C1 | -23.5% [at 300 µM] (inactive) | 
CC(Oc1ccc(Oc2ncc(C(F)(F)F)cc2Cl)cc1)C(=O)O (centres undefined) | -3.36% (inactive) | 
CCC(C)(C)c1cc(-n2nc3ccccc3n2)c(O)c(C(C)(C)CC)c1 | -1.65% (inactive) | 
CC(Cl)(Cl)[N+](=O)[O-] | 2.16% (inactive) | 
O=c1oc2ccccc2c(O)c1C1CCCc2ccccc21 (centres undefined) | 0.382% (inactive) | 
O=C1OC(CCN2CCCCC2)OC1(c1ccccc1)c1ccccc1 (centres undefined) | 1.92% [at 53 µM] (inactive) | 
COc1cc(OC)nc(NC(=O)NS(=O)(=O)c2ncccc2OCC(F)(F)F)n1 | -0.637% (inactive) | 

Molecular target: Cytochrome P450 2D6 (Homo sapiens) (UniProt P10635)
Sequence (P10635 whole entry, looked up): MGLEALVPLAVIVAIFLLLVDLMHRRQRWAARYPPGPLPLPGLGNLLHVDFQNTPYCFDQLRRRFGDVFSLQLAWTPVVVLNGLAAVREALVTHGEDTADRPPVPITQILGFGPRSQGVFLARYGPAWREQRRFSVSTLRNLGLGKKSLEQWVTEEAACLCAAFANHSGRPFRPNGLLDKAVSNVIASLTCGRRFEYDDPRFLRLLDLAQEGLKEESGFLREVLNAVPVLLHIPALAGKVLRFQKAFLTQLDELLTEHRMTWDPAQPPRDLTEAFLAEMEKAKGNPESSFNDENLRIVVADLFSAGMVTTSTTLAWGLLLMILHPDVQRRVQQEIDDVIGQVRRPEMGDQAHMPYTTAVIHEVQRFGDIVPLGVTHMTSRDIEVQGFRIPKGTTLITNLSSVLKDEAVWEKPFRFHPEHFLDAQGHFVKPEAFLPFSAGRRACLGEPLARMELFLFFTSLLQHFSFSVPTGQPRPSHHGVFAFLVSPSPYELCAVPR
Assay: Cytochrome P450 Family 2 Subfamily D Member 6 (CYP2D6) small molecule antagonists: luciferase reporter qHTS assay (AID 1671196; active = well fitted inhibition curve with a large enough effect in the repeat runs; also: nearly all actives have a fitted effect of over 50% in size)
Conditions: P450-Glo CYP2D6 enzyme assay, luciferin luminescence, 1 h; series mostly up to 115 µM; activity change, negative = inhibition: at the top concentration
Outline: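 CYP2D6 activity was followed as luminescence from its luciferin product after a 1 h NADPH-driven reaction at room temperature. Enzyme-substrate mix and compound were pre-incubated for 10 min, and the signal was read 20 min after adding detection reagent.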

SMILES | activity change, negative = inhibition | Potency
CC(C)[N+](=O)[O-] | -5.42% (inactive) | 
CC(CC(C#N)(c1ccccc1)c1ccccc1)N(C)C (centres undefined) |  | 11.2 µM (active)
O=[N+]([O-])c1cccc2cccnc12 | -16.3% (inactive) | 
C[C@@H]1CN(C2CCC(C#N)(c3ccc(F)cc3)CC2)CC[C@]1(C(=O)O)c1ccccc1 (some centres undefined) |  | 1.55 µM (active)
C[C@]1(O)CC[C@H]2[C@@H]3CCC4=CC(=O)CC[C@]4(C)[C@@]3(F)[C@@H](O)C[C@@]21C | -6.32% (inactive) | 
C#CCN1C(=O)COc2cc(F)c(N3C(=O)C4=C(CCCC4)C3=O)cc21 |  | 44.8 µM (active)
COC(=O)C(C)Oc1ccc(Oc2ccc(Cl)cc2Cl)cc1 (centres undefined) | -95.6% (inactive) | 
CCSC(=O)N(CC)C1CCCCC1 | -5.61% (inactive) | 
CC1=C(C(=O)Nc2ccccc2)S(=O)(=O)CCO1 | -9.65% (inactive) | 
Nc1cc2c3c(c1)C(c1ccccc1)=N[C@@H](NC(=O)c1cccnc1)C(=O)N3CC2 | -21.5% (inactive) | 
COC(=O)c1ccccc1S(=O)(=O)NC(=O)Nc1nc(C)cc(C)n1 | -0.48% (inactive) | 
N#Cc1c(Cl)cccc1Cl | -4.55% (inactive) | 
CC1=NNC(=O)N(/N=C/c2cccnc2)C1 | -4.44% (inactive) | 
CCCSC(=O)Cl | -2.55% (inactive) | 
CCOC(=O)C1(c2ccccc2)CCN(CCc2ccc(N)cc2)CC1 |  | 3.47 µM (active)
N#CC(Cl)(Cl)Cl |  | 69.2 µM (active)

SMILES | activity change, negative = inhibition | Potency
CCOP(=S)(OCC)SCSP(=S)(OCC)OCC |  | 35.6 µM (active)
C(CCOCC1CO1)COCC1CO1 (centres undefined) | 4.13% (inactive) | 
CC(N)=S | -17% (inactive) | 
COC(=O)C(c1ccccc1)C1CCCCN1 (centres undefined) |  | 22.5 µM (active)
O=CNC(N1CCN(C(NC=O)C(Cl)(Cl)Cl)CC1)C(Cl)(Cl)Cl (centres undefined) |  | 31.7 µM (active)
O=[N+]([O-])c1ccc(CBr)cc1 | -14.5% (inactive) | 
CCCCP(CCCC)CCCC |  | 35.6 µM (active)
C=C(C)CN(CC)c1c([N+](=O)[O-])cc(C(F)(F)F)cc1[N+](=O)[O-] | -13.2% (inactive) | 
CCCCc1ccc(O)cc1 | -14.7% (inactive) | 
CCN(CC)C(=O)[C@@H]1C=C2c3cccc4[nH]cc(c34)C[C@H]2N(C)C1 |  | 0.466 µM (active)
CC(Oc1ccc(Oc2ncc(C(F)(F)F)cc2Cl)cc1)C(=O)O (centres undefined) |  | 71 µM (active)
CCC(C)(C)c1cc(-n2nc3ccccc3n2)c(O)c(C(C)(C)CC)c1 |  | 25.6 µM (active)
CC(Cl)(Cl)[N+](=O)[O-] | -20.8% (inactive) | 
O=c1oc2ccccc2c(O)c1C1CCCc2ccccc21 (centres undefined) | -24.1% (inactive) | 
O=C1OC(CCN2CCCCC2)OC1(c1ccccc1)c1ccccc1 (centres undefined) |  | 0.871 µM (active)
COc1cc(OC)nc(NC(=O)NS(=O)(=O)c2ncccc2OCC(F)(F)F)n1 | -9.19% (inactive) | 
